The text below walks through data of ChEMBL document CHEMBL4513216, “Probing the Open Global Health Chemical Diversity Library for Multistage-Active Starting Points for Next-Generation Antimalarials” (ACS Infect Dis, 2020).

About 8,600 (12%) of roughly 69,000 compounds showed an effect of 50% or more. Only a selection was taken, and strong results are over-represented in it overall.

The assay deals with Plasmodium berghei. Kind of assay: Screen against P. berghei liver stage (PbLuc), transformed with Luciferase, at 10uM. The following applies: tested at 10 uM. The format is functional, HepG2.
Turning to `CC(C)n1cnc2c1C(C(=O)N1CCOCC1)N(CC1CC1)CC2` (centres undefined), the INHIBITION is given as -49.1%.

`CCC(C)NC(=O)c1snnc1-c1ccc(OC)cc1` (centres undefined): the INHIBITION was determined as 74%.

With `CCN(CCn1cccn1)C(=O)CN1C(=O)OC[C@@H]1C(C)C`, the INHIBITION was 64.5%.

As to `CC(C)[C@@H]1CN(C(=O)NCc2ccco2)C[C@H]1N(C)C`, the INHIBITION is reported as 31.4%.

For the compound `Cc1ccc(C(=O)Oc2cc(=O)n3cccc(C)c3n2)cc1`, the INHIBITION was determined as 59.8%.

Regarding `Cc1cccc(N2CCOC(C(=O)O)C2)c1` (centres undefined), the INHIBITION came out at 14.7%.

Take `COc1cc(CN2CCCCCC2c2cccs2)cc(OC)c1OC` (centres undefined): the INHIBITION amounted to 29.3%.

`O=C(c1ccncc1)N1CCOC2(COCCN(c3cccnc3)C2)C1` (centres undefined): the INHIBITION is on record as 31.4%.

In the case of `CN1CCc2c(CNc3ncccn3)n[nH]c2C1`, the INHIBITION came to 27.5%.

As to `Cc1ccccc1SCC(=O)NC1CCC(n2cnnc2)CC1` (centres undefined), the INHIBITION was found to be 34.1%.

With `CC(C)Nc1ncnc2c1CCN(c1cc(C(F)(F)F)ncn1)CC2`, the INHIBITION was found to be 60.3%.

In the case of `CC(C)n1cc(-c2c(C#N)c(N)nc3c2COCC3)cn1`, the INHIBITION was determined as 34.5%.

Take `O=C1CC2(CCN(c3nncs3)C2)CN1c1cncnc1` (centres undefined): the INHIBITION stood at 15.4%.

On to `Cc1ccc(N2CC[C@H]3OCC[C@@]3(C(=O)NCC3CC3)C2)nn1`, for which the INHIBITION is on record as 12.5%.

Turning to `COC1CN(C(=O)C2CC2)CCC(=O)N(C)c2ccccc21` (centres undefined), the INHIBITION came out at 29%.

For `Cc1nc(C(=O)N2CCN(S(C)(=O)=O)CC2)c(-c2ccccc2Cl)s1`, the INHIBITION was 23%.

`O=C(c1cccs1)N1CCN(Cc2cc(=O)c3ccccc3[nH]2)CC1`: the INHIBITION is on record as 15.4%.

For the compound `c1cc(C2CN(C3CCCCC3)C2)n[nH]1`, the INHIBITION is recorded as 15.92%.

For the compound `CCOC(=O)C1(O)CCN(C(=O)Nc2ccc(CC)cc2)CC1`, the INHIBITION is reported as -62.8%.

Regarding `Cc1cnn(C2CN(CC(=O)NCC(C)C)C2)c1`, the INHIBITION is 16.9%.

As to `Cc1ccccc1-n1c(C)cc(=O)[nH]c1=O`, the INHIBITION stood at 33.4%.

Turning to `CC(C)(CO)CNC(=O)c1cc(-c2cc[nH]n2)n2ccccc12`, the INHIBITION was 41.2%.

In the case of `Cc1nc(CN2CCN(C(=O)CCc3cccnc3)CC2)no1`, the INHIBITION was found to be 65.2%.

`Cc1cccc(CN2CC[C@H]3C[C@@H](C)O[C@@H]3C2)n1`: the INHIBITION is listed as 76.5%.

Consider `COc1ncc(CN2CCOC(Cc3cccc4ccccc34)C2)cn1` (centres undefined), for which the INHIBITION was -31.8%.

Turning to `Cn1cccc1C(=O)N1CCC(c2nnc(Cn3ccnc3)n2C)CC1`, the INHIBITION was -10.3%.

Consider `Cc1nc(C)c(C)c(N2CCC(O)(c3ccc(F)cc3)CC2)n1`, for which the INHIBITION turned out to be 25.5%.

With `Cc1ccc(-c2nnc(C(C)N3CCc4cncnc4C3)o2)cc1` (centres undefined), the INHIBITION is given as 22.1%.

As to `CCN(CC)c1ncc(S(=O)(=O)c2cccc(C)c2)c(N)n1`, the INHIBITION was 17.7%.

On to `CN(C)c1ncc(-c2ccc(NC(=O)[C@@H]3CCCCN3)cc2)cn1`, for which the INHIBITION was determined as 1.11%.

For the compound `CC(Nc1nc2c(cnn2C)c(=O)[nH]1)c1ccc2c(c1)CCCC2` (centres undefined), the INHIBITION was 51%.

In the case of `Cc1ccc(NC2CCN(C(=O)CCc3ccccc3)CC2)nn1`, the INHIBITION worked out at -26.6%.

As for `COc1ccc(Cc2nc3c([nH]2)CC(C)(C)CNC3=O)cc1OC`, the INHIBITION amounted to 13.9%.

Regarding `c1cc(C2CN(C3CCCC3)C2)n[nH]1`, the INHIBITION is 7.4%.

Consider `N#CCC1CC(c2ccc(F)cc2)=NO1` (centres undefined), for which the INHIBITION was found to be 12.6%.

With `O=C(c1cscn1)N1C[C@H]2CN(Cc3nccs3)C[C@H]2C1`, the INHIBITION is recorded as 62.5%.

For `CN(C)CCN(Cc1cccc(C(F)(F)F)c1)C(=O)c1cc[nH]n1`, the INHIBITION was 22.4%.

Regarding `CN1CCN(C(=O)c2cnn(-c3ccccc3Cl)c2)CC1`, the INHIBITION came to 14.1%.

As to `CC(C)(C)c1cnc(CNCC2CCCN2c2cccnn2)o1` (centres undefined), the INHIBITION is 34.1%.

With `COc1cc(N2CCC3(CC2)CN(S(C)(=O)=O)c2ccccc23)ncn1`, the INHIBITION turned out to be 46.4%.

Consider `Cc1cccc(CN2CCN(C(=O)c3cc(C4CC4)[nH]n3)CC2)c1`, for which the INHIBITION is reported as -24.2%.

On to `COc1ccc(CNc2cc(-c3nc(C)no3)ccn2)c(OC)c1`, for which the INHIBITION was 6.61%.

Take `CC(=O)N1CCc2cc(C(=O)O)c(-c3ccsc3)nc2CC1`: the INHIBITION was 11.3%.

In the case of `COc1ccc(Cl)cc1C(=O)N1C[C@H](C(C)C)[C@@H](N)C1`, the INHIBITION came to -0.55%.

In the case of `Cc1cc(CNS(C)(=O)=O)ccc1N(C)C`, the INHIBITION came out at 25.5%.

As for `CCN(Cc1ccc(O)c(C(=O)O)c1)CC1CCCO1` (centres undefined), the INHIBITION was 42.3%.

For `c1cc(N2CCOCC(Cc3ccc4[nH]ccc4c3)C2)ncn1` (centres undefined), the INHIBITION is 3.91%.

On to `Cc1cccc2c1nc1n2[C@@H](CNC(=O)c2ccccn2)COC1`, for which the INHIBITION is reported as 37.4%.

As for `CCC(C)(CNC(=O)c1ccon1)NC(=O)c1ccon1` (centres undefined), the INHIBITION was determined as -13.7%.

Consider `CC(C)(C(=O)NCC1CCN(Cc2ccccn2)C1)c1ccccc1` (centres undefined), for which the INHIBITION came to 49.2%.

Consider `CC(=O)Nc1cccc(C(=O)N2CCc3c(nc(N(C)C)[nH]c3=O)C2)c1`, for which the INHIBITION was 41.5%.

Turning to `COc1cc(C(=O)Nc2nc(C)no2)cc(OC)c1Br`, the INHIBITION is on record as 91.4%.

Consider `Cc1cc(-c2cnc(N3CCSCC3)nc2C(C)C)on1`, for which the INHIBITION is reported as 50.8%.

Turning to `CN1CC2(CCCN(c3cnccn3)C2)OC1=O` (centres undefined), the INHIBITION was 61%.
